Source: PubChem BioAssay
A selection: hits, their analogues and other compounds. The true share with any hit is near 11%.
Pf growth 96h: inhibits malaria parasite growth, 96 h. P. falciparum luciferase reporter growth, 96 h. 6.9% of 320,000 active. Potency, µM (highest dose often 28.7 µM), without a hit: at the top dose activity change, negative = inhibition, usual class: inhibitors
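Luminescence readout: decreased luciferase signal marks inhibited growth of reporter-expressing P. falciparum in infected red cells (2% hematocrit, 0.05% parasitemia final), exposed to compound two generations (96 h, 37 C, 5% CO2).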
AmpC detergent: AmpC beta-lactamase inhibition with detergent present | P00811 | AmpC hydrolysis of nitrocefin, absorbance 480 nm, 0.01% Triton | Potency, µM (top dose mostly 114 µM), without a hit: at the highest dose activity change, negative = inhibition, usual class: inhibitors | 0.041% of 370,000 active;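 further: 0% = no-compound wells and -100% = no-enzyme wells; nearly all actives have a fitted effect of over 25% in size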
Target sequence (P00811 whole entry, looked up): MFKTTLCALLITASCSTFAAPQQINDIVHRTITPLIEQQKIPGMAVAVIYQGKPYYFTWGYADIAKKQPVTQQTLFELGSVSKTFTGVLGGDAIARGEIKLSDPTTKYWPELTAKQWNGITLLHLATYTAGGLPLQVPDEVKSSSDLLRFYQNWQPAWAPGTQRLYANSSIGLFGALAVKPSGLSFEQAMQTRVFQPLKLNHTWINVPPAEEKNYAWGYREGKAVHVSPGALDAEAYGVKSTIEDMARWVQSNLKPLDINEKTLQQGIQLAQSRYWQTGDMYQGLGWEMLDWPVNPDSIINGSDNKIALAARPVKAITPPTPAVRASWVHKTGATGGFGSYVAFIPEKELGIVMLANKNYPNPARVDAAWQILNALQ
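AmpC (5.3 nM in the dispensed reagent) in 20 mM phosphate pH 7.0 with 0.01% (detergent screen) or 0.0001% Triton X-100 was preincubated with compounds for 15 min at room temperature. Nitrocefin was then added from an 800 uM solution, and hydrolysis was followed at 480 nm.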
HCV inhibitor: inhibitors of hepatitis C virus infection | Huh7.5.1 HCVcc-Cre infection, luciferase reporter, 44 h | AID 651820 | 3.4% of 340,000 active | Potency, µM (highest dose often 41.8 µM), for the others: at the top dose activity change, negative = inhibition, actives largely listed as inhibitors
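Infectious HCV cell culture screen: compound-treated cells (1,000/well, pre-plated 4 h) are infected with HCVcc-Cre at roughly 0.5 moi and grown 44 h. Infection is quantified by luciferase signal after 15 min substrate incubation at room temperature.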
Pf growth 48h: inhibits P. falciparum growth in the first generation, 48 h | 5.9% of 310,000 active | P. falciparum luciferase growth in erythrocytes, 48 h | Potency, µM (top dose mostly 28.7 µM), without a hit: top-dose activity change, negative = inhibition, usual class: inhibitors | AID 504832
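A one-generation exposure of luciferase-tagged malaria parasites in RPMI 1640/Albumax erythrocyte culture, 37 C and 5% CO2. Inhibition is inferred from decreased luminescence after adding detection reagent.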
AMA1 RON2 block: AMA1-RON2 (P. falciparum) interaction inhibition; AlphaScreen AMA1-biotinylated RON2 peptide binding; Potency, µM (series often up to 58.2 µM), inactives show top-dose activity change, negative = inhibition, most hits filed as inhibitors; 0.2% of 360,000 active; AID 720542;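 further: 0% = vehicle wells and -100% = peptide control; nearly all actives have a fitted effect of over 45% in size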
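AMA1 (3D7) with his tag at 25 nM final met compounds first, then biotinylated RON2 peptide at 25 nM; detection used donor plus acceptor beads, 10 µg/mL apiece, read by AlphaScreen after 30 min at room temperature.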
AmpC no deterg: AmpC beta-lactamase inhibition without detergent; P00811; AmpC nitrocefin hydrolysis, absorbance 480 nm, 0.0001% Triton; 0.52% of 330,000 active; Potency, µM (series often up to 57.1 µM), without a hit: at the highest dose activity change, negative = inhibition, hits mostly inhibitors;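 further: plate controls were no compound for no effect and no enzyme for full effect; nearly all actives have a fitted effect of over 20% in size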
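AmpC (5.3 nM in the dispensed reagent) in 20 mM phosphate pH 7.0 with 0.01% (detergent screen) or 0.0001% Triton X-100 was preincubated with compounds for 15 min at room temperature. Nitrocefin was then added from an 800 uM solution, and hydrolysis was followed at 480 nm.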
Starred values were filed as active, the others as inactive; ? = inconclusive; nt = no result given; ! = not confirmed by another sample. The call rests on the fitted dose curve; in most records, active means well fitted curve in the direction sought with a large enough effect; inconclusive means small, poorly fitted or top-dose-only effect, or another doubt; inactive means no such curve, though single readings can be large; an effect the other way counts as inactive or inconclusive. Unless noted, on the % scale 0 is the no-effect control and ±100 the full control effect; potency means the concentration at half of the fitted maximal effect.

SMILES	Pf growth 96h	AmpC detergent	HCV inhibitor	Pf growth 48h	AMA1 RON2 block	AmpC no deterg
CC(=O)Nc1ccc(-c2csc(NC(=O)CN3C(=O)NC4(CCCC4)C3=O)n2)cc1	10.0%	-9.4%	?	-12.8%	14.2%	-35.6%
COc1ccccc1N1CCN(C(c2ccccc2)c2nnnn2CCc2ccccc2)CC1 (stereo unspecified)	-6.4%	-7.4%	?	10.4µM*	-19.5%	21.6%
Cc1ccc(S(=O)(=O)N(C)c2cc(S(=O)(=O)N3CCC(C)CC3)c(C)cc2C)cc1	11.7µM*	-11.2%	10µM*	10.4µM*	-6.0%	-7.5%
CCN(CC)CCCNC(=O)c1cn(CC)c2ccc(S(=O)(=O)N3CCC(C)CC3)cc2c1=O	nt	1.4%	nt	nt	nt	nt
O=C(Nc1ccc(F)cc1)Nc1nnc(Cc2ccccc2F)s1	10.4µM*	?	-29.5%	?	-1.9%	-33.9%
COc1ccccc1N1CCN(C(=O)c2sc3nc(-c4ccccc4)cn3c2C)CC1	-4.6%	-3.5%	11.2µM*!	?	-26.9%	168.6%
Cc1ccc(C)c(NC(=S)N2CCN(S(C)(=O)=O)CC2)c1	20.3%	-4.9%	13.5%	6.1%	-5.6%	1.8%
CC1SC(c2ccccc2Cl)NC1=O (stereo unspecified)	11.7µM*	-9.4%	-0.8%	nt	8.8%	-0.9%
CCOc1ccc(NC(=S)N(CCc2c(C)[nH]c3ccc(C)cc23)Cc2ccco2)cc1	?	?	11.2µM*	?	21.9%	?
CC(=O)OC1CC2(O)C3CCC4CC(O)CCC4(C)C3CCC2(C)C1C1=CC(=O)OC1 (stereo unspecified)	nt	nt	?	nt	3.0%	nt
Cc1ccc(S(=O)(=O)N2CCC(C(=O)N3CCC[C@H]3C(=O)NCc3ccccc3)CC2)cc1	23.2%	-4.5%	-9.1%	?	-5.2%	65.8%
COC(=O)[C@@]1(Cc2ccc(F)cc2)[C@H]2C(CC(=O)C(=O)N3CCCC3)C(=O)C[C@H]2CN1C(=O)c1ccccc1 (stereo partly specified)	nt	nt	nt	nt	-5.7%	nt
COc1ccc(N2CCN(C(=O)C3CCN(Cc4nc(-c5ccc(Cl)cc5)oc4C)CC3)CC2)cc1	nt	-11.8%	nt	nt	nt	nt
Cc1ccc2[nH]c(C)c(CCNC(=O)c3cc4cc(Br)ccc4oc3=O)c2c1	nt	-1.3%	nt	nt	nt	nt
COc1ccc(C(=O)N2CCCCC2CCN2CCCCC2)cc1 (stereo unspecified)	nt	19.5%	nt	nt	nt	nt
CCOc1ccc2[nH]c(=O)c(CN(Cc3cccs3)C(CC)c3nnnn3C(C)(C)CC)cc2c1 (stereo unspecified)	nt	?	10µM*	0.928µM*	-2.5%	-47.6%
Cc1cc(Nc2ccccc2)nn1C(=O)c1ccc([N+](=O)[O-])cc1	9.28µM*	?	?	2.2%	-22.9%	-13.0%
COc1ccc2c(c1)c1c(c(=O)n(-c3ccc(C)cc3)c(=O)n1CC(=O)NCc1ccc(C)cc1)n2C	nt	13.7%	nt	nt	nt	nt
O=C(Cn1c(SCCOc2ccccc2)nc2ccccc21)N1CCOCC1	nt	5.6%	nt	nt	nt	nt
CC(C)c1ccc(S(=O)(=O)c2nnn3c2nc(N2CCOCC2)c2sccc23)cc1	nt	6.0%	nt	nt	nt	nt
CCCCC(=O)N(Cc1ccc(-c2ccccc2-c2nn[nH]n2)cc1)C(C(=O)O)C(C)C (stereo unspecified)	10.7µM*	nt	nt	15.1µM*	nt	nt
COc1ccc(NC(=O)c2cccc(S(=O)(=O)N3CCc4ccccc43)c2)cn1	11.7µM*	1.2%	?	?	-14.3%	-22.5%
CCOC(=O)C1=C(C)N=c2s/c(=C/c3cccc([N+](=O)[O-])c3O)c(=O)n2C1c1ccccc1 (stereo unspecified)	-17.2%	0.2%	13.0%	?	-19.5%	-30.5%
CCC(C)NC(=O)CSC1=Nc2ccccc2C2=NC(CC(=O)NCc3ccccc3)C(=O)N12 (stereo unspecified)	-0.8%	?	2.0%	9.28µM*	1.2%	-31.6%
CCC(C(=O)NC1CCCCC1)n1nc(C)c2sc3ccccc3c2c1=O (stereo unspecified)	nt	-4.5%	nt	nt	nt	nt
SMILES	Pf growth 96h	AmpC detergent	HCV inhibitor	Pf growth 48h	AMA1 RON2 block	AmpC no deterg
O=S(=O)(c1ccccc1)N1CCN(C(=S)Nc2ccc(F)cc2)CC1	?	-2.6%	8.9%	?	11.4%	-1.2%
O=C(c1ccco1)N1CCN(C/C=C/c2ccccc2)CC1	-3.9%	2.3%	-18.0%	31.4%	?	17.0%
COc1ccc(CCNC(=O)c2ccc(CNS(=O)(=O)c3cccc(Cl)c3)cc2)cc1OC	-18.6%	?	7.94µM*	26.2%	7.6%	-13.5%
Cc1cccc(Nc2nnc(-c3ccc(C)c(S(=O)(=O)N4CCOCC4)c3)c3ccccc23)c1	nt	-3.2%	nt	nt	nt	nt
CC1=C/C(=N\Nc2ccccc2[N+](=O)[O-])CC(C)(C)C1	-25.7%	-7.3%	-6.9%	?	3.55µM*	-29.3%
O=C(CNC(=O)c1ccc(F)cc1)N/N=C/c1cc(Br)ccc1OC(=O)/C=C/c1ccco1	?	-4.9%	10µM*	13.1µM*	107.7%	-20.9%
Cc1ccc(NC(=O)N2CCC(n3c(C)nc4cccnc43)CC2)c(Cl)c1	nt	-0.1%	nt	nt	nt	nt
Cc1cccc(OCC(=O)Nc2cccc3cccnc23)c1C	nt	20.0%	nt	nt	nt	nt
COc1ccc(N2CCN(Cc3cc(=O)oc4c3ccc3ccccc34)CC2)cc1	11.7µM*	?	nt	-15.8%	nt	-24.2%
Cc1nnsc1C(=O)Nc1ccccc1	10.4µM*	-0.7%	25.4%	-5.1%	18.2%	13.3%
O=S(=O)(c1ccccc1)c1ncc(C(F)(F)F)cc1Cl	?	-10.9%	?	10.4µM*	7.0%	-10.4%
COc1ccc(CCn2c(=O)c3cccnc3n(CC(=O)Nc3ccc(C)c(F)c3)c2=O)cc1OC	nt	20.0%	nt	nt	nt	nt
Cc1ccc(C(=O)C[n+]2ccc(Cc3ccccc3)cc2)cc1	8.28µM*	-18.4%	?	?	9.0%	-1.0%
COc1ccc(-c2nc(SCC(=O)NCc3nc4ccccc4n3C)n3[nH]c(=O)cc3n2)cc1	nt	3.1%	nt	nt	nt	nt
O=C(CSc1nc(=O)n(CCN2CCOCC2)c2c1CCC2)Nc1ccc(OC(F)(F)F)cc1	-31.9%	0.0%	?	10.4µM*	0.4%	221.8%
Cc1cccc(C(=O)Nc2nnc(Cc3ccccc3)s2)c1	10.4µM*	-11.5%	-4.4%	?	1.7%	15.0%
Cc1ccc(C(=O)NNc2cc(N3CCCC3)nc(N3CCCC3)n2)cc1	-7.6%	0.4%	?	4.65µM*	15.1%	-12.7%
Cc1[nH]c2ccccc2c1C(=O)C(=O)NCCC1=CCCCC1	?	-14.8%	0.5%	2.94µM*	-5.2%	-4.5%
Cc1ccc(S(=O)(=O)c2c(N)n(/N=C/c3ccco3)c3nc4ccccc4nc23)cc1	?	-10.7%	?	6.57µM*	7.8%	-40.3%
